From PubChem BioAssay (NCI) come the findings set out here.

Test systems include SR leukemia; RPMI-8226 leukemia; OVCAR-8 ovarian; OVCAR-5 ovarian; OVCAR-4 ovarian; SK-OV-3 ovarian; IGROV1 ovarian; OVCAR-3 ovarian; HS 578T breast; NCI/ADR-RES ovarian.
Common to all, as to assay: NCI-60 one-dose screen, 48 h (100 = growth as untreated, 0 = no growth, -100 = all killed)
Conditions in all cases: 10 µM

This is part of a sample that, as a whole, favours compounds with a hit. Of some 83,000 tested, about 20% had one in any assay.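 Method: cells in 96-well plates; compound added at one concentration; 48 h incubation; percent growth measured; values under 10 scored active.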 Unmarked numbers belong to inactive results. Activity calls are given as the source filed them.

`Cc1noc2c(Cc3ccc([N+](=O)[O-])cc3)nn(CC(=O)N/N=C/c3ccc(Cl)cc3)c(=O)c12`: the growth in the assay with SR leukemia is 88.6%; in the assay with RPMI-8226 leukemia it was 84.7%; in the assay with OVCAR-8 ovarian it was 20.1%; in the assay on OVCAR-5 ovarian it was 73.7%; in the assay with OVCAR-4 ovarian, 7.98% (active); in the assay with SK-OV-3 ovarian, 67.2%. In addition, the growth in the assay with IGROV1 ovarian was 63.2%; in the assay on OVCAR-3 ovarian it was 35.8%; in the assay with HS 578T breast it was 10%; in the assay on NCI/ADR-RES ovarian it was 45.9%.

Consider `Cc1ccc2nc(COc3ccc(C(=O)NNC(=S)NCCc4ccccc4)cc3)[nH]c2c1`, for which the growth with SR leukemia was 88.2%; in the assay on RPMI-8226 leukemia, 87.7%; in the assay on OVCAR-8 ovarian it was 13.1%; in the assay on OVCAR-5 ovarian, 88.9%; in the assay with OVCAR-4 ovarian, -4.14% (active); in the assay on SK-OV-3 ovarian, 83.4%. The growth is 52.9% in the assay on IGROV1 ovarian, 105% in the assay on OVCAR-3 ovarian, 41.1% with HS 578T breast and 75.4% with NCI/ADR-RES ovarian.

As to `CN1CCN(Cc2ccc(NC(=O)c3cncc(C#Cc4cnc5ccc(N[C@@H]6CCOC6)nn45)c3)cc2C(F)(F)F)CC1`, the growth is -18.5% (active) with SR leukemia; -24.1% (active) with RPMI-8226 leukemia; -96.2% (active) in the assay on OVCAR-8 ovarian; -91.6% (active) with OVCAR-5 ovarian; -66.3% (active) in the assay with OVCAR-4 ovarian; -83.1% (active) in the assay with SK-OV-3 ovarian. The growth is -91.6% (active) in the assay with IGROV1 ovarian, -90.3% (active) with OVCAR-3 ovarian, -41% (active) with HS 578T breast and -77.5% (active) in the assay on NCI/ADR-RES ovarian.

For the compound `Cc1ccc(CNC(=O)Cc2ccc3c(c2)CN(C2CCC(=O)NC2=O)C3=O)cc1` (stereo not given), the growth with SR leukemia is 38.7%; in the assay with RPMI-8226 leukemia it was 30.3%; in the assay with OVCAR-8 ovarian, 1.57% (active); in the assay with OVCAR-5 ovarian, 29.5%; in the assay on OVCAR-4 ovarian, 0.757% (active); with SK-OV-3 ovarian, 18.4%. The growth is 2.34% (active) with IGROV1 ovarian, 6.03% (active) in the assay with OVCAR-3 ovarian, -15.4% (active) in the assay with HS 578T breast and -8.37% (active) in the assay with NCI/ADR-RES ovarian.

On to `COc1ccc2c(c1)N=C(C(=O)O)/C2=C/c1sc(Nc2ccc(O)cc2)nc1O`, for which the growth with SR leukemia was 24.9%; in the assay on RPMI-8226 leukemia it was 65.7%; in the assay with OVCAR-8 ovarian, 80.8%; with OVCAR-5 ovarian, 109%; in the assay with OVCAR-4 ovarian, 74.7%; in the assay with SK-OV-3 ovarian it was 86.1%. Further, the growth with IGROV1 ovarian was 74.6%; with OVCAR-3 ovarian it was 72.9%; in the assay on HS 578T breast, 50.9%; with NCI/ADR-RES ovarian it was 93.3%.

With `O=C(NO)c1ccc(Cn2ccc3c(NCc4ccccc4)ncnc32)cc1`, the growth with SR leukemia is 12.7%; in the assay with RPMI-8226 leukemia, 17.2%; in the assay with OVCAR-8 ovarian, -37.8% (active); in the assay on OVCAR-5 ovarian it was -8.63% (active); with OVCAR-4 ovarian, 36%; in the assay with SK-OV-3 ovarian, -30.5% (active). The growth is -40.1% (active) in the assay with IGROV1 ovarian, 8.99% (active) in the assay with OVCAR-3 ovarian, -0.0703% (active) in the assay on HS 578T breast and -32.1% (active) with NCI/ADR-RES ovarian.

Turning to `COc1cc2c(c(OC)c1OC)C(=O)CC(c1cccc(NC(=O)c3cccc(N)c3)c1)O2` (stereo not given), the growth was 47.7% with SR leukemia; 57.4% in the assay on RPMI-8226 leukemia; 55% with OVCAR-8 ovarian; 123% with OVCAR-5 ovarian; 64.1% in the assay on OVCAR-4 ovarian; 107% in the assay with SK-OV-3 ovarian. The growth with IGROV1 ovarian is 86.7%; in the assay on OVCAR-3 ovarian, 80.9%; in the assay with HS 578T breast, 90.3%; in the assay on NCI/ADR-RES ovarian it was 68.2%.

Consider `CN1CCO/C1=C(/NC(=O)c1ccc(Cl)cc1)[P+](c1ccccc1)(c1ccccc1)c1ccccc1`, for which the growth was 80.9% in the assay with SR leukemia; 24.8% in the assay with RPMI-8226 leukemia; 89% in the assay with OVCAR-8 ovarian; 92.1% in the assay on OVCAR-5 ovarian; 83.3% with OVCAR-4 ovarian; 106% with SK-OV-3 ovarian. Besides, the growth with IGROV1 ovarian is 59.4%; in the assay with OVCAR-3 ovarian it was 64.1%; in the assay with HS 578T breast, 93.7%; in the assay on NCI/ADR-RES ovarian it was 103%.

Take `Cc1noc2c(Cc3ccccc3)nn(CC(=O)N/N=C/c3ccc(Cl)cc3)c(=O)c12`: the growth in the assay on SR leukemia was 104%; with RPMI-8226 leukemia it was 75.5%; in the assay on OVCAR-8 ovarian, 8% (active); in the assay on OVCAR-5 ovarian it was 66%; in the assay with OVCAR-4 ovarian, -59.5% (active); in the assay on SK-OV-3 ovarian, 33.9%. The growth in the assay with IGROV1 ovarian was 41%; with OVCAR-3 ovarian, -31.8% (active); in the assay on HS 578T breast, 4.07% (active); with NCI/ADR-RES ovarian it was 53.2%.

Turning to `O=C(CNc1nc(-c2ccccc2)cs1)Nc1ccccc1`, the growth in the assay on SR leukemia is 4.25% (active); in the assay with RPMI-8226 leukemia it was 8.69% (active); in the assay on OVCAR-8 ovarian it was 10%; in the assay on OVCAR-5 ovarian it was -67.4% (active); in the assay on OVCAR-4 ovarian, 35%; with SK-OV-3 ovarian, 11.2%. Further, the growth was -7.7% (active) in the assay with IGROV1 ovarian, -12.1% (active) in the assay on OVCAR-3 ovarian, 14.3% with HS 578T breast and -22.8% (active) with NCI/ADR-RES ovarian.

In the case of `O=C(CSc1nnc(-c2ccc3nc(-c4ccc(Cl)cc4)[nH]c3c2)o1)Nc1ccc(Cl)cc1`, the growth in the assay on SR leukemia is 3.21% (active); with RPMI-8226 leukemia, 0.0065% (active); in the assay with OVCAR-8 ovarian, -17.6% (active); in the assay with OVCAR-5 ovarian it was -10.2% (active); with OVCAR-4 ovarian it was -46.7% (active); with SK-OV-3 ovarian, 21.6%. The growth in the assay with IGROV1 ovarian was -18.8% (active); with OVCAR-3 ovarian it was -15.4% (active); in the assay on HS 578T breast it was -32.5% (active); in the assay with NCI/ADR-RES ovarian, 11.8%.

Turning to `CN(C)CCNC(=O)OCCCCOc1cc(O)c2c(=O)cc(-c3ccccc3)oc2c1`, the growth with SR leukemia was -28.9% (active); in the assay with RPMI-8226 leukemia it was -9.41% (active); in the assay on OVCAR-8 ovarian, 3.84% (active); in the assay on OVCAR-5 ovarian, -4.32% (active); in the assay with OVCAR-4 ovarian, -16.2% (active); in the assay with SK-OV-3 ovarian, 99.1%. Further, the growth in the assay on IGROV1 ovarian was -9.88% (active); in the assay on OVCAR-3 ovarian, -77.1% (active); with HS 578T breast it was 40.7%; in the assay on NCI/ADR-RES ovarian, 27.9%.

`O=c1c2ccccc2nc(COc2ccccc2)n1/N=C/c1ccc(N2CCOCC2)cc1`: the growth in the assay with SR leukemia is 95.1%; with RPMI-8226 leukemia, 88.8%; in the assay on OVCAR-8 ovarian, 33.1%; in the assay with OVCAR-5 ovarian, 93.3%; with OVCAR-4 ovarian it was 40.4%; with SK-OV-3 ovarian, 64.5%. For the same compound, the growth in the assay with IGROV1 ovarian was 56.9%; with OVCAR-3 ovarian it was 85.2%; with HS 578T breast, 41.2%; in the assay on NCI/ADR-RES ovarian it was 58.1%.
